The nature of test [1]: qHTS assay for identifying genotoxic compounds that show differential cytotoxicity against isogenic chicken DT40 cell lines with known DNA damage response pathways - wild type cell line (AID 743012). Further: nearly all actives have a fitted effect of over 60% in size. Further: potency means the concentration at half of the fitted maximal effect. In short, it runs like this: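 First, wild type DT40 cells were plated at 300 per well and equilibrated about 0.5 h at 37 C/5% CO2. Next, compounds in DMSO were added and exposure lasted 40 h. Finally, CellTiter-Glo was added for 30 min at room temperature and luminescence recorded.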
In general terms: qHTS replaces the single test concentration by a dilution series.

Test [2] can be described thus: qHTS assay for identifying genotoxic compounds that show differential cytotoxicity against isogenic chicken DT40 cell lines with known DNA damage response pathways - Rev3 mutant cell line (AID 743014). Further: nearly all actives have a fitted effect of over 55% in size. Further: potency means the concentration at half of the fitted maximal effect.
Test [3] is described as follows: qHTS assay for identifying genotoxic compounds that show differential cytotoxicity against isogenic chicken DT40 cell lines with known DNA damage response pathways - Rad54/Ku70 mutant cell line (AID 743015). Further: nearly all actives have a fitted effect of over 60% in size. Further: potency means the concentration at half of the fitted maximal effect.
A short description of test [4]: qHTS assay to identify small molecule antagonists of the androgen receptor (AR) signaling pathway - cell viability counter screen (AID 743033; further: nearly all actives have a fitted effect of over 45% in size).
A short description of test [5]: qHTS assay to identify small molecule antagonists of the thyroid receptor (TR) signaling pathway - cell viability counter screen (AID 743064). Further: nearly all actives have a fitted effect of over 50% in size. Further: potency means the concentration at half of the fitted maximal effect. An outline of the steps:
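GH3.TRE-Luc cells, 4 h pre-plating; cpd + T3 1 nM final; 37 °C 23.5 h; CellTiter-Fluor 30 min; fluorescence read.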

The subject of test [6] is thyroid hormone receptor (rat, GH3 cells). Put plainly: qHTS assay to identify small molecule agonists of the thyroid receptor (TR) signaling pathway (AID 743066; calls by dose curve).
Test [7] is described as follows: qHTS assay to identify small molecule antagonists of the estrogen receptor alpha (ER-alpha) signaling pathway - cell viability counter screen (AID 743074; calls by dose curve;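 further: HEK293 cells carrying ER-alpha-UAS-bla reporter stimulated with 17beta-estradiol; nearly all actives have a fitted effect of over 45% in size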; further: potency means the concentration at half of the fitted maximal effect).
A short description of test [8]: qHTS assay to identify small molecule antagonists of the estrogen receptor alpha (ER-alpha) signaling pathway using the BG1 cell line - cell viability counter screen (AID 743081).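 Further: compound given together with 17beta-estradiol as the ER stimulus; nearly all actives have a fitted effect of over 45% in size.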
For another test, the target named is Aromatase (Homo sapiens) (UniProt P11511). Put plainly: qHTS assay to identify aromatase inhibitors (AID 743083). Further: nearly all actives have a fitted effect of over 55% in size. Further: potency means the concentration at half of the fitted maximal effect.
Sequence of Aromatase (Homo sapiens) (P11511 whole entry, looked up): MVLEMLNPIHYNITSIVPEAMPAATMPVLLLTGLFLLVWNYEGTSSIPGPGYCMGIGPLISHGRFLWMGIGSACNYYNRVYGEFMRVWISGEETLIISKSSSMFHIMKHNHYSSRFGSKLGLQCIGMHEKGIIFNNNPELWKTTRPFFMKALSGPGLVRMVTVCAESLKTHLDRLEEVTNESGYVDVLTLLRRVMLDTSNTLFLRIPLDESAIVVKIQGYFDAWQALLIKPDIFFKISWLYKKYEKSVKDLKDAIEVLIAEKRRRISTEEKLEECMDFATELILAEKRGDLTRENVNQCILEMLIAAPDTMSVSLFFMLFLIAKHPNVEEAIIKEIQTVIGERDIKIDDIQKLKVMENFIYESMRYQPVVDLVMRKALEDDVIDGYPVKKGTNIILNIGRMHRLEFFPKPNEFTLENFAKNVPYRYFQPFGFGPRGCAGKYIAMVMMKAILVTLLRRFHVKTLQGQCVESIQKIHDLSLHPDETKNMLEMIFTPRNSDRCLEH
A short description of test [9]: qHTS assay to identify small molecule antagonists of the thyroid receptor (TR) signaling pathway (AID 743065). Further: nearly all actives have a fitted effect of over 55% in size. Further: potency means the concentration at half of the fitted maximal effect. In short, it runs like this: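 GH3.TRE-Luc rat pituitary cells (two TREs driving luciferase) were dosed with compound, then stimulated with 1 nM T3 (final) for 23.5 h at 37 C. ONE-Glo luminescence was the read-out, with CellTiter-Fluor fluorescence as the cytotoxicity counter-screen.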

For test [10], the target named is Estrogen receptor (Homo sapiens) (UniProt P03372). Put plainly: qHTS assay to identify small molecule antagonists of the estrogen receptor alpha (ER-alpha) signaling pathway (AID 743069; active means well fitted curve in the direction sought with a large enough effect in the signal ratio in the repeat runs, not every such curve was filed as active; the % refers to the signal ratio). In short, it runs like this: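 HEK293 ER-alpha-UAS-bla GripTite cells, held overnight in 2% charcoal-stripped FBS, 5,000 cells/well, preincubated 4 h, then compound plus 17beta-estradiol for 18 h at 37C. Beta-lactamase read by LiveBLAzer B/G FRET substrate, 2 h at room temperature.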
Sequence of Estrogen receptor (Homo sapiens) (P03372 whole entry, looked up): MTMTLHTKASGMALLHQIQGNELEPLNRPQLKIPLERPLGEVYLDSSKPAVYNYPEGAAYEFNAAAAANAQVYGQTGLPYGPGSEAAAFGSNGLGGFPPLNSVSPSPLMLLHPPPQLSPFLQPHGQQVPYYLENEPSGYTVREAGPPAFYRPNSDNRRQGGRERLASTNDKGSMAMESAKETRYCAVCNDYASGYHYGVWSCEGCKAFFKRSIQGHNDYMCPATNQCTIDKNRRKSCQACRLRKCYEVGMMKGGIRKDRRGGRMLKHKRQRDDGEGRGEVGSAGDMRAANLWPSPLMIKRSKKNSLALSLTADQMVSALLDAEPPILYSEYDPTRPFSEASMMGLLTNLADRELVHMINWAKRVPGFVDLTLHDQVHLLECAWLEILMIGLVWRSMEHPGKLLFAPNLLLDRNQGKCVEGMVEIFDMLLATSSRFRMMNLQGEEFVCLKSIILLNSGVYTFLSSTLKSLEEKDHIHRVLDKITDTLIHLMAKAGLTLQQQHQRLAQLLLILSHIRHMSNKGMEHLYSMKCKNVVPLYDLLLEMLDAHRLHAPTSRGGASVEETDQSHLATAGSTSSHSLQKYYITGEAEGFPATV

Test [11] has the same target. The test is described as follows: qHTS assay to identify small molecule agonists of the estrogen receptor alpha (ER-alpha) signaling pathway (AID 743075; calls by dose curve).
The target is the same in test [12]. The test is described as follows: qHTS assay to identify small molecule agonists of the estrogen receptor alpha (ER-alpha) signaling pathway using the BG1 cell line (AID 743079). Further: nearly all actives have a fitted effect of over 20% in size. Further: potency means the concentration at half of the fitted maximal effect.
Test [13] is described as follows: qHTS assay to identify small molecule antagonists of the estrogen receptor alpha (ER-alpha) signaling pathway using the BG1 cell line (AID 743080; calls by dose curve;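 further: BG1 cells stimulated with 17beta-estradiol alongside compound; nearly all actives have a fitted effect of over 25% in size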). An outline of the steps: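 BG1-Luc-4E2 cells (endogenous full-length ER-alpha, 4xERE luciferase) hormone-starved 5 days in charcoal-stripped FBS, plated 4,000/well for 24 h, then compound plus 17beta-estradiol for 21.5 h at 37 C; ONE-Glo luminescence read.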

Test [14] can be described thus: qHTS assay to identify small molecule antagonists of the androgen receptor (AR) signaling pathway using the MDA cell line - cell viability counter screen (AID 743041; further: nearly all actives have a fitted effect of over 45% in size). An outline of the steps:
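MDA-kb2 AR-luc cells (MMTV-luciferase, AR/GR responsive) treated with compounds plus R1881 agonist for 16 h at 37C. CellTiter-Fluor added at 15.5 h; fluorescence read after 30 min in the same wells.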

Test [15] has as its target Androgen receptor (Homo sapiens) (UniProt P10275). Put plainly: qHTS assay to identify small molecule agonists of the androgen receptor (AR) signaling pathway (AID 743036; active means well fitted activation curve with a large enough effect in the signal ratio in the repeat runs, with a control signal flat, not every such curve was filed as active; the % refers to the signal ratio). An outline of the steps:
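AR-bla HEK293 cells, 2,000/well; 4 h preincubation 37C/5% CO2; compound (DMSO) 16 h at 37C; LiveBLAzer B/G FRET substrate 2 h RT; fluorescence intensity read-out.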

Test [16] has the same target. Put plainly: qHTS assay to identify small molecule agonists of the androgen receptor (AR) signaling pathway using the MDA cell line (AID 743040; further: nearly all actives have a fitted effect of over 20% in size). The settings on record: MDA-kb2 AR-luc cells, MMTV luciferase, 16 h; activity change: at 70.3 µM (top of the series), stronger effect = higher value. An outline of the steps: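 MDA-kb2 breast carcinoma cells carrying MMTV-luciferase (responsive to AR and GR), plated 5 h then treated 16 h with compounds at 37C, 0% CO2. Read-out was ONE-Glo luminescence after 30 min at room temperature.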

For test [17] the target is unchanged. The test is described as follows: qHTS assay to identify small molecule antagonists of the androgen receptor (AR) signaling pathway using the MDA cell line (AID 743042; further: nearly all actives have a fitted effect of over 55% in size). In short, it runs like this:
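MDA-kb2 breast carcinoma cells carrying MMTV-luciferase (AR/GR responsive) were co-treated with compounds and the agonist R1881 for 16 h at 37C. Inhibition read as ONE-Glo luminescence; CellTiter-Fluor fluorescence measured in parallel for cytotoxicity.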

Molecules are shown by their SMILES. Values joined by “and” are separate entries in the source; they are usually repeats but may differ in a detail not shown here. Equal entries are not always repeated. Inconclusive results are not listed. Some structures have more than one record in an assay (separate samples or runs), and their calls can disagree. Active and inactive are the calls of the source. Unless noted, the call rests on the fitted dose curve; in most records, active means well fitted curve in the direction sought with a large enough effect in the repeat runs; inconclusive means weak or mixed curves; inactive means no such curve, though single readings can be large; an effect the other way counts as inactive or inconclusive.

Sequence of Androgen receptor (Homo sapiens) (P10275 whole entry, looked up): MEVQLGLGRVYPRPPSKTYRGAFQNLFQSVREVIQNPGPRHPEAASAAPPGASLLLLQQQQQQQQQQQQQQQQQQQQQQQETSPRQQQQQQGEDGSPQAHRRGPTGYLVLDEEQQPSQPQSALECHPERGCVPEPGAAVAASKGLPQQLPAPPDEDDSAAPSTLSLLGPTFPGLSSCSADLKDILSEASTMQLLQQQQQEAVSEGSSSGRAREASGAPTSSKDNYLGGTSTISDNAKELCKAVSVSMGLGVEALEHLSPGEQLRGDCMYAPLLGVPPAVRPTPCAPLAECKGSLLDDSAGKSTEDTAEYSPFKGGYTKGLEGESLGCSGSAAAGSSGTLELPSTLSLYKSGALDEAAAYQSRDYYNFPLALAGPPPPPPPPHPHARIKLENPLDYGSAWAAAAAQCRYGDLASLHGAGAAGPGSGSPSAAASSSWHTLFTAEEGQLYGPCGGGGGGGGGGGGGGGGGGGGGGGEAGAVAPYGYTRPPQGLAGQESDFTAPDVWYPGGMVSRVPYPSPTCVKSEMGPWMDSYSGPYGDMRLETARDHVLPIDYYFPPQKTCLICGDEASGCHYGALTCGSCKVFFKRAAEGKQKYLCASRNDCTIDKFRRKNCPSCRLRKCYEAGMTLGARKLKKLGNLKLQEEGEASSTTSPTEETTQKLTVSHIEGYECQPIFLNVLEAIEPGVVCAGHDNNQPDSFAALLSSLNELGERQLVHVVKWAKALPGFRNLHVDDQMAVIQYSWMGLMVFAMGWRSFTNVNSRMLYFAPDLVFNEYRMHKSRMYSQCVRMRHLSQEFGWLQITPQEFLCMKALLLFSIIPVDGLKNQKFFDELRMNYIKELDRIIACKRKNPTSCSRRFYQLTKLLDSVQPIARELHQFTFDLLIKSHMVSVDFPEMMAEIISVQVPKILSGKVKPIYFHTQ

Regarding `ClC1C(Cl)C(Cl)C(Cl)C(Cl)C1Cl` (stereo not drawn), the Potency result is “inactive and 54.5 µM (active)” in test [1]; “inactive and 48.6 µM (active) and 24.3 µM (active)” in test [2]; “inactive and 48.6 µM (active) and 17.2 µM (active)” in test [3]; “inactive and 54.5 µM (active)” with Aromatase (Homo sapiens). In addition, the Potency entry in test [4], in test [5], in [6], in [7] and in test [8] was “inactive” in each case.
In the case of `COc1ccc(C=O)cc1`, the Potency result in [1], in [2], in test [3], in test [4], in test [5] and in [9] was “inactive” in each case. For the same compound, the Potency result in test [6], in test [10], in test [7], in test [11], in test [12] and in [13] was “inactive” each time. The Potency result (in test [8]; with Aromatase (Homo sapiens)) was “inactive” throughout.
Regarding `Cc1ccc(N)c(N)c1`, the Potency in test [1] is 54.6 µM (active) and 17.2 µM (active); in test [2], 30.7 µM (active) and 21.7 µM (active); in test [3], 48.7 µM (active) and 21.7 µM (active); in test [5] it was 13.7 µM (active) and 24.3 µM (active); in [9], 12.2 µM (active) and 19.3 µM (active). Besides, the Potency entry in test [4], in test [14], in test [6], in test [7] and in [8] was “inactive” each time.
With `CCN(CC)C(=O)SCc1ccc(Cl)cc1`, the Potency in test [1] is 43.3 µM (active); in test [2], 21.7 µM (active); in [3] it was 24.3 µM (active). Also, the Potency entry in test [5], in test [9], in [6], in test [7], in test [11] and in [12] was “inactive” each time. Further, the Potency entry (in test [13]; in [8]; with Aromatase (Homo sapiens)) was “inactive” throughout.
For `CCCCNC(=O)n1c(NC(=O)OC)nc2ccccc21`, the Potency in test [1] is 9.64 µM (active) and 8.63 µM (active); in test [2], 5.42 µM (active) and 6.86 µM (active); in [3], 6.82 µM (active) and 8.63 µM (active); in test [9], 7.66 µM (active) and 8.63 µM (active); in test [12], 34.4 µM (active). Also, the Potency entry in test [15], in test [16], in test [14], in test [17], in [6] and in test [7] was “inactive” throughout. In addition, the Potency result (in test [11]; in test [13]; in [8]; with Aromatase (Homo sapiens)) was “inactive” throughout.
Regarding `CNC(=O)Oc1cccc2c1OC(C)(C)O2`, the Potency result in test [1], in [2], in test [3], in test [4], in test [14] and in test [5] was “inactive” throughout. Further, the Potency entry (in test [7]; in [11]; in [12]; in test [13]; in test [8]; in the test with Aromatase (Homo sapiens)) was “inactive” in each case.
As for `O=P(Oc1ccccc1)(Oc1ccccc1)Oc1ccccc1`, the Potency in [1] was 54.2 µM (active) and 48.6 µM (active); in [2], 60.8 µM (active) and 48.6 µM (active); in test [3], 38.4 µM (active) and 27.3 µM (active); in test [12], 6.08 µM (active). The Potency entry in test [14], in test [5], in test [9], in [6], in [7] and in test [11] was “inactive” each time. The Potency result (in [13]; in [8]; with Aromatase (Homo sapiens)) was “inactive” in each case.
With `CCOc1cc(C=O)ccc1O`, the Potency entry in [1], in [2], in test [3], in test [4], in [14] and in test [5] was “inactive” in each case. Besides, the Potency result in [9], in test [6], in test [7] and in test [8] was “inactive” in each case.
Turning to `Oc1cc(Cl)c(Cl)cc1Cl`, the Potency entry in test [1], in test [4], in test [14], in [5], in [9] and in test [6] was “inactive” throughout. Besides, the Potency entry (in test [7]; in test [8]; in the test with Aromatase (Homo sapiens)) was “inactive” each time. For the same compound, the Potency entry in [2] is “inactive and 68.6 µM (active)”; in test [3] it was “inactive and 61.1 µM (active)”.
Take `C=CCc1ccc2c(c1)OCO2`: the Potency entry in test [1], in test [2], in test [3], in test [4], in test [14] and in test [5] was “inactive” each time. Also, the Potency entry (in [9]; in [6]; in test [7]; in [8]; in the test with Aromatase (Homo sapiens)) was “inactive” throughout.
On to `Oc1cc(Cl)ccc1Oc1ccc(Cl)cc1Cl`, for which the Potency in test [1] is 7.02 µM (active); in test [2], 11.4 µM (active); in test [3] it was 26.6 µM (active) and 10.3 µM (active); in test [5], 11.5 µM (active); in test [9] it was 8.84 µM (active); in test [7] it was “inactive and 11.2 µM (active)”. Besides, the Potency result with Aromatase (Homo sapiens) is “inactive and 24.8 µM (active)”. Further, the Potency entry in test [4], in test [14], in test [6] and in [8] was “inactive” throughout.
As to `O=C1C=CC(=O)C=C1`, the Potency entry was “inactive and 9.69 µM (active)” in test [1]; “inactive and 9.69 µM (active)” in test [2]; “inactive and 10.9 µM (active)” in test [3]. Besides, the Potency result (in test [5]; in test [9]; in test [6]; in test [7]; in [8]; in the test with Aromatase (Homo sapiens)) was “inactive” each time.
`Oc1cc(Cl)ccc1Cl`: the Potency result in test [1], in test [2], in [3], in test [4], in test [14] and in test [5] was “inactive” in each case. Also, the Potency entry (in [9]; in test [6]; in test [8]; with Aromatase (Homo sapiens)) was “inactive” in each case.
Turning to `N#CCCCl`, the Potency result in [1], in test [2], in test [3], in test [4], in [5] and in [9] was “inactive” throughout. Further, the Potency entry in [6], in [7] and in test [8] was “inactive” in each case.
On to `NCc1cccnc1`, for which the Potency entry in [1], in [2], in [3], in test [5], in test [9] and in test [6] was “inactive” each time. For the same compound, the Potency entry (in [7]; in test [11]; in test [12]; in [13]; in test [8]; with Aromatase (Homo sapiens)) was “inactive” throughout.

The values above are taken from PubChem BioAssay (Tox21).
